Test results published in PubChem BioAssay AID492993 (Johns Hopkins Ion Channel Center, 2010).
Hit rate of the full screen: of about 4,900 compounds, about 200 (4.1%) were called active.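 How the source made its calls: active means thallium signal drop more than 5 SD beyond the mean of the no-compound control wells, seen in both duplicate plates; inactive means the rest.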 A selection follows.

Each compound was assayed against Inward rectifier potassium channel 2 (Mus musculus) (UniProt P35561) (assay: mouse Kir2.1 channel inhibition, confirmation, selectivity assay for KCNK9 modulator project, cell-based, HEK293, thallium flux (AID 492993;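 on inhibition: signal is fluorescence rise after thallium addition divided by baseline fluorescence; plate controls were assay buffer only for no effect and full block by chlorpromazine control for full effect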)). Settings: Kir2.1 cells, FluxOR thallium flux fluorescence, at 10 µM; active compounds read high.
Sequence of Inward rectifier potassium channel 2 (Mus musculus) (P35561 whole entry, looked up): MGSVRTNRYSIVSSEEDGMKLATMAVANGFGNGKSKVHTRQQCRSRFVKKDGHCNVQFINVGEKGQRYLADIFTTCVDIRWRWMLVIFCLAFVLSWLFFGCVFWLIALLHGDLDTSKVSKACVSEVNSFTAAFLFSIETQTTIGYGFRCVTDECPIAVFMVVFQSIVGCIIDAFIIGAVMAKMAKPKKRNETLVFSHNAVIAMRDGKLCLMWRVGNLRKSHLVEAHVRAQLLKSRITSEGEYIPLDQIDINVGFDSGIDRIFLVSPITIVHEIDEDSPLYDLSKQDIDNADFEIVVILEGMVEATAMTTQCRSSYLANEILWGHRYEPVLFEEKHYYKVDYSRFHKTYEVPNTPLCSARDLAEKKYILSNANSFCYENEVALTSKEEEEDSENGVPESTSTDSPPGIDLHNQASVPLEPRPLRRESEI
With `c1ccc(C(c2ccccc2)N2CCN(Cc3nnnn3C3CCCCC3)CC2)cc1` the inhibition was “inactive”. For `O=C(Nc1cc(Cl)cc(Cl)c1)C(NCCCO)c1ccccc1` (stereo not drawn), the inhibition was “inactive”. `CCCCC(=O)Nc1ccccc1N1CCN(c2ccc(F)cc2)CC1` was tested, and the inhibition was “inactive”. For `Cc1cc2ccccn2c1C(=O)c1cccc(S(=O)(=O)N2CCOCC2)c1`, the inhibition was “inactive”. With `COc1cccc(OC)c1C(=O)Nc1sc2c(c1C(N)=O)CCCC2` the inhibition was “inactive”. For `COc1ccc(OC)c(C(=O)c2coc3ccc(OC)cc23)c1`, the inhibition was “inactive”. In the case of `CCOC(=O)C1(CCOc2ccccc2)CCN(Cc2cc(OC)c(O)cc2Cl)CC1`, the inhibition is reported as “inactive”. `Cc1ccc(C2=Nc3c(ccc4ccccc34)C(c3ccncc3)=NN2)cc1` was tested, and the inhibition was “inactive”. `CC(C)(C)NC(=O)NC(=O)CN1CCC(Cc2ccccc2)CC1` was tested, and the inhibition was “inactive”. For `Fc1cccc(Cl)c1CSc1ccc(-c2ccco2)nn1`, the inhibition was “inactive”. With `FC(F)(F)c1cc(-c2ccco2)nc(NCc2ccc(Cl)cc2)n1` the inhibition was “inactive”. `C[C@@]12C(=O)N(c3cccc(Br)c3)C(=O)N1[C@H](c1ccc(Cl)cc1)[C@@H]1C(=O)N(C3CCCCC3)C(=O)[C@@H]12` was tested, and the inhibition was “inactive”. For `COc1cccc(C(=O)NCCSc2ccc(Br)cc2)c1`, the inhibition was “inactive”. In the case of `CCOC(=O)c1c(NC(=O)CCCN2CCOCC2)sc2c1CC(C)(C)OC2`, the inhibition is reported as “inactive”. `CN(C)S(=O)(=O)N1CCC(Oc2cccc(C(=O)NCCCC3CCCC3)c2)CC1` was tested, and the inhibition was “inactive”. With `Cc1ccc2c(c1)N(C(=O)CCC(=O)N1CCc3ccccc3C1)CCO2` the inhibition was “inactive”. In the case of `COc1cc(C(CCN2CCN(c3ccccc3)CC2)c2c(OC)cc(OC)c3ccc(=O)oc23)cc(OC)c1OC` (stereo not drawn), the inhibition is reported as “inactive”. In the case of `CN(c1ccccc1)S(=O)(=O)c1cccc(NC(=O)Cc2c(F)cccc2Cl)c1`, the inhibition is reported as 28.5% (active). `O=C(OCC(=O)N(CCc1ccccc1)Cc1ccccc1)c1ccccc1[N+](=O)[O-]` was tested, and the inhibition was “inactive”. In the case of `Cc1cccc(C(=O)Nc2ccccc2N2CCN(c3ccc(F)cc3)CC2)c1`, the inhibition is reported as “inactive”. With `Cc1ccc(NC(=O)c2cc([N+](=O)[O-])ccc2Cl)c(O)c1` the inhibition was “inactive”. With `CCCCCCCCCCOC(=O)Cn1c(COc2cccc(OC)c2)[n+](C)c2ccccc21` the inhibition was 70% (active). `O=c1cc(CN2CCN(c3cccc(Cl)c3)CC2)c2cc3c(cc2o1)CCCC3` was tested, and the inhibition was “inactive”. `Cc1ccccc1N1CCN(Cc2nc(Cc3ccccc3F)no2)CC1` was tested, and the inhibition was “inactive”. `Cc1ccc(C)c(NC(=S)NNC(=S)Nc2ccc(C(C)C)cc2)c1` was tested, and the inhibition was “inactive”. For `O=C1c2ccccc2S(=O)(=O)N1CC(O)Cn1c2ccccc2c2ccccc21` (stereo not drawn), the inhibition was “inactive”. `CC(C)CC(COCc1ccc(Cl)cc1)N1CCN(C(=O)c2ccc(C(F)(F)F)cc2)CCC1=O` (stereo not drawn) was tested, and the inhibition was “inactive”. In the case of `Cc1cc(C)cc(OCC(=O)Nc2cc(NC(=O)COc3cc(C)cc(C)c3)cc(C(=O)O)c2)c1`, the inhibition is reported as “inactive”. In the case of `CCC1(C)Cc2c(sc3[nH]c(=S)n(Cc4ccccc4)c(=O)c23)CO1` (stereo not drawn), the inhibition is reported as “inactive”. For `Cc1cc2ccccn2c1C(=O)c1cccc(F)c1`, the inhibition was “inactive”. With `COc1ccc(-c2n[nH]c3c2CN(C(=O)c2ccc(F)cc2)CC3)cc1` the inhibition was “inactive”. `COc1cccc(CN(C)C(=O)CC23CC4CC(CC(C4)C2)C3)c1OC` was tested, and the inhibition was “inactive”. `CCOc1ccccc1NC(=O)C1CCCN(S(=O)(=O)c2ccccc2)C1` (stereo not drawn) was tested, and the inhibition was “inactive”. `Clc1ccc(Cl)c(Oc2ccc(Oc3nc(Cl)ccc3Cl)cc2)n1` was tested, and the inhibition was “inactive”. With `O=C(Cn1cc(C(=O)c2cccs2)c2ccccc21)NCc1cccs1` the inhibition was “inactive”. With `COc1cccc2cc(C(C)N(CCCN3CCOCC3)C(=O)Nc3ccc(Cl)cc3)oc12` (stereo not drawn) the inhibition was “inactive”. `CCCSc1nc(NCc2ccco2)c2c3c(sc2n1)COC(C)(CC)C3` (stereo not drawn) was tested, and the inhibition was “inactive”. For `Cc1ccc(NC2CCCN(C(=O)CCC3(C)CC3)C2)cc1C` (stereo not drawn), the inhibition was “inactive”. In the case of `CCOC(=O)CSc1nc2c(sc(=S)n2CCc2ccccc2)c(=O)n1Cc1ccco1`, the inhibition is reported as “inactive”. For `COc1cccc2sc(NNC(=O)c3nc4ccccc4s3)nc12`, the inhibition was “inactive”. `Cc1cc(C=O)c(C)n1-c1ccc(NC2CCCCC2)c([N+](=O)[O-])c1` was tested, and the inhibition was “inactive”. `COc1ccc(C(=O)C2CCCN(Cc3ccc4nonc4c3)C2)c(C)c1` (stereo not drawn) was tested, and the inhibition was “inactive”. `CC1CCN(C(=O)c2ccc(CSc3ccc(Cl)cc3)cc2)CC1` was tested, and the inhibition was “inactive”. In the case of `CCCCCCCCn1c2c(c(=N)c3c1CCC3)CCCC2`, the inhibition is reported as 84% (active). In the case of `CCCCN(Cc1ccccc1)C(=O)C1CCN(Cc2sccc2C)CC1`, the inhibition is reported as “inactive”. `Cn1nc(-c2ccccc2)c(CSc2cccc(Cl)c2)c1Cl` was tested, and the inhibition was “inactive”. `COCCN(C(=S)Nc1cccc(Cl)c1C)C(C)c1ccco1` (stereo not drawn) was tested, and the inhibition was “inactive”. For `Cc1cccc(NC(=O)c2sc3nc4c(c(-c5ccco5)c3c2N)CCC4)c1`, the inhibition was “inactive”. For `Cc1ccc(C(=O)c2c(NC(=O)c3ccncc3)sc3c2CCCC3)cc1`, the inhibition was “inactive”. For `COc1cc(NC(=S)NCCSc2ccc(C)cc2)cc(OC)c1`, the inhibition was “inactive”. For `CCc1ccccc1NC(=O)/C(=C/c1ccccc1)c1ccccc1`, the inhibition was “inactive”. With `O=C(N/N=C/c1ccccn1)c1cccc(NC(=O)c2ccc(Cl)cc2)c1` the inhibition was “inactive”. `CCCCNC(=S)N/N=C1\CCCCc2ccccc21` was tested, and the inhibition was “inactive”. In the case of `COc1cc(Cl)c(S(=O)(=O)N2CCN(Cc3ccc4c(c3)OCO4)CC2)cc1Cl`, the inhibition is reported as “inactive”. For `O=C(NCCc1ccccc1)c1ccc2c(c1)N(Cc1ccccc1)CCS2`, the inhibition was “inactive”. For `O=C(Oc1ccc(Br)cc1C(=S)N1CCOCC1)c1cccc([N+](=O)[O-])c1`, the inhibition was “inactive”. For `CCOC(=O)N1CCN(C(=O)COc2ccc3oc4c(c3c2)CCCC4)CC1`, the inhibition was “inactive”. For `Clc1ccc(CSc2nnc(/C=C/c3ccccc3)o2)c(Cl)c1`, the inhibition was “inactive”. `COc1ccc(-c2oc(/N=C/N3CCCC3)c(C#N)c2-c2ccc(OC)cc2)cc1` was tested, and the inhibition was “inactive”. With `O=[N+]([O-])/C=C/c1ccc2c(ccn2Cc2ccccc2)c1` the inhibition was 41.5% (active). With `COc1cccc(-c2nn(C)c3sc(C(=O)N4CCN(c5ccccc5)CC4)cc23)c1` the inhibition was “inactive”. For `COc1ccc(CCNc2ncnc3c2nnn3Cc2ccccc2)cc1`, the inhibition was “inactive”. `Cc1[nH][nH]c(=O)c1C(c1ccc(-c2ccc(Cl)cc2)o1)c1c(C)[nH][nH]c1=O` was tested, and the inhibition was 38% (active). For `O=C(CSCc1ccc(Cl)cc1)N1CCN(Cc2ccc3c(c2)OCO3)CC1`, the inhibition was “inactive”. For `Cc1cc(C)cc(NC(=O)CSCc2cnn(-c3ccccc3)c2-n2cccc2)c1`, the inhibition was 43% (active). `Cc1[nH]c2ccccc2c1CCN(Cc1cccs1)C(=S)NC(C)(C)C` was tested, and the inhibition was “inactive”. With `O=S(=O)(c1ccc(F)cc1)N1CCN(Cc2ccccc2C(F)(F)F)CC1` the inhibition was “inactive”. For `COc1ccccc1NC(=O)CSc1nc2sc(C)c(C)c2c(=O)n1Cc1ccco1`, the inhibition was “inactive”. In the case of `Cc1nc(N2CCN(c3ccccn3)CC2)c2c(C)c(C(=O)Nc3ccc(F)c(Cl)c3)sc2n1`, the inhibition is reported as “inactive”. In the case of `CN(C)c1ccc(C(CNC(=O)c2ccc(F)cc2)c2c[nH]c3ccccc23)cc1` (stereo not drawn), the inhibition is reported as “inactive”. `CCOC(=O)C(C)Sc1nc2ccccc2c(=O)n1CC1CCCCC1` (stereo not drawn) was tested, and the inhibition was “inactive”. For `CCOc1ccc(C2c3[nH]c4ccccc4c3CCN2Cc2cccn2-c2ncccn2)cc1` (stereo not drawn), the inhibition was “inactive”. For `CCCCCn1c(=O)c(C(=O)OCC)c(Cl)c2ccccc21`, the inhibition was “inactive”. For `COc1cccc(-c2cnc(OC(C)(C)C)nc2OC(C)(C)C)c1`, the inhibition was “inactive”. For `Cc1ccc(OS(=O)(=O)c2ccc(-c3csc(C)n3)s2)c(C)c1`, the inhibition was “inactive”. In the case of `O=C(NCc1ccccc1)C1=C[C@@H](C2CCCCC2)C[C@@H](OCc2ccc(CO)cc2)O1`, the inhibition is reported as “inactive”. In the case of `CCOc1cccc(OCCCOc2cccc3cccnc23)c1`, the inhibition is reported as “inactive”. With `CC1=CC(C)(C)N(C(=O)CSc2nnc(-c3ccccc3)o2)c2ccc(C)cc21` the inhibition was “inactive”. In the case of `CCOC(=O)C1=C(C)Nc2sc(C(=O)c3ccc(Br)cc3)c(N)c2C1c1ccc(C(=O)OC)cc1` (stereo not drawn), the inhibition is reported as “inactive”. For `O=C(NNc1ccccc1Cl)C(O)(c1cccc(C(F)(F)F)c1)c1cccc(C(F)(F)F)c1`, the inhibition was “inactive”. With `COc1ccc(NC(=O)CN(C)CC(=O)Nc2cccc(C(F)(F)F)c2)cc1` the inhibition was “inactive”. For `O=S(=O)(Nc1cccc(Oc2ccc(Cl)cc2)n1)c1ccc(F)cc1`, the inhibition was “inactive”. With `Cc1cccc(N(C)C(=O)CN2C(=O)COc3ccc(S(=O)(=O)N4CCCCCC4)cc32)c1` the inhibition was “inactive”. In the case of `O=C1/C(=C/c2ccc3c(c2)OCO3)CCC/C1=C\c1ccc2c(c1)OCO2`, the inhibition is reported as “inactive”. For `O=C1N=C2SCCN2/C1=C\c1c(Cl)cccc1Cl`, the inhibition was “inactive”. In the case of `CCN(CC)C(=O)CC1(c2ccccc2OC)CCOC(C(C)C)C1` (stereo not drawn), the inhibition is reported as “inactive”. `Cc1c(C(=O)Nc2ccccn2)oc2ccc(Br)cc12` was tested, and the inhibition was “inactive”. `CC(C)(C)C1CCC(C(=O)NCC(c2cccs2)N2CCOCC2)CC1` (stereo not drawn) was tested, and the inhibition was “inactive”. For `Cc1cc(OC(C)C(=O)Nc2ccc(S(=O)(=O)Nc3onc(C)c3C)cc2)cc(C)c1Cl` (stereo not drawn), the inhibition was “inactive”. In the case of `Cc1ccc(Cn2ccc(NC(=O)c3cc(C(C)C)on3)n2)cc1`, the inhibition is reported as “inactive”. With `CCN(C(=O)COc1ccc(C(=O)c2ccccc2)cc1)c1ccccc1` the inhibition was “inactive”. `Cc1cc(Cl)ccc1C(=O)C1CCCN(C(=O)CCN2CCCO2)C1` (stereo not drawn) was tested, and the inhibition was “inactive”. With `CCOc1ccc2[nH]c(=O)c(CN(Cc3nnnn3CCc3ccccc3)CC3CCCO3)cc2c1` (stereo not drawn) the inhibition was “inactive”. With `CCOc1ccc(OCc2ccc(C(=O)Nc3cccc(C)n3)o2)cc1` the inhibition was “inactive”. For `Cc1ccc(C2=NN(C)c3nc4ccccc4n3C2)cc1`, the inhibition was “inactive”. In the case of `Cc1ccnc(N2CCN(C(=O)CSc3nc4ccccc4nc3N3CCCCC3)CC2)c1`, the inhibition is reported as “inactive”. With `O=C1CC(NNc2ccccc2)C(=O)N1c1cccc(Cl)c1` (stereo not drawn) the inhibition was “inactive”. With `Cc1nn(CC(=O)Nc2nc3ccccc3s2)c(C)c1[N+](=O)[O-]` the inhibition was “inactive”. In the case of `COc1cccc(-c2cc3nc4c(c(N5CCC6(CC5)OCCO6)n3n2)CCCC4)c1`, the inhibition is reported as “inactive”. `CCOc1ccc(C(C)C)cc1S(=O)(=O)n1nc(C)cc1C` was tested, and the inhibition was “inactive”. `COc1cc(Cl)c(C)cc1NC(=O)CSc1nnc(-c2ccco2)n1CC(C)C` was tested, and the inhibition was “inactive”. In the case of `CCCCCCCCCCOC(=O)Cn1c(COc2ccc(C)cc2)[n+](C)c2ccccc21`, the inhibition is reported as 60.5% (active). `O=C1c2ccccc2C2=Nc3ccccc3SC(c3ccccc3F)C12` (stereo not drawn) was tested, and the inhibition was “inactive”.
